These results are taken from PubChem BioAssay AID1851 (National Center for Advancing Translational Sciences (NCATS), 2009).

SMILES strings stand for the structures. The campaign covered roughly 16,000 compounds. About 4,000 (25%) were called active. About 26% were inconclusive and are not listed. Calls follow the shape of the dose curve; as a rule, active = well fitted curve in the direction sought with a large enough effect; inconclusive = small, poorly fitted or top-dose-only effect, or effect the other way; inactive = no such curve, though single readings can be large or run the other way. Only a sample is shown.
% is scaled to controls: 0 for no effect and ±100 for the full control effect.

Sequence of Cytochrome P450 2C9 (Homo sapiens) (P11712 whole entry, looked up): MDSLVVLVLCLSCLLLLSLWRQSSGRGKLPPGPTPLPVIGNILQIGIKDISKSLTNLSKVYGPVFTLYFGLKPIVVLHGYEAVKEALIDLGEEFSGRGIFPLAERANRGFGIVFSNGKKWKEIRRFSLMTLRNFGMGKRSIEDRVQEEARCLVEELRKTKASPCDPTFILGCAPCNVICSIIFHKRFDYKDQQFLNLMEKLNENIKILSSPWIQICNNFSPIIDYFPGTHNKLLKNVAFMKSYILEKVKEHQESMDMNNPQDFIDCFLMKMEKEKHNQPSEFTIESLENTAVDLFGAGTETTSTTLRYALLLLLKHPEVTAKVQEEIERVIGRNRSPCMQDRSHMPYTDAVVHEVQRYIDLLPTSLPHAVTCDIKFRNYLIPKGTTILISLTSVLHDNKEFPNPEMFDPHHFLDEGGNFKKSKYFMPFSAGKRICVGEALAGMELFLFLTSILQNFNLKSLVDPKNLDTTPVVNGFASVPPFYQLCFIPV

The assay addresses Cytochrome P450 2C9 (Homo sapiens) (UniProt P11712). In words: Cytochrome panel assay with activity outcomes. The note with it: recombinant CYP, pro-luciferin dealkylation, luminescence, p450-cyp2c9; series mostly up to 57.1 µM; activity, negative = inhibition: at the top concentration.
`CN(C)CCNC(=O)Cn1nc(-c2ccc(Cl)cc2)ccc1=O`: the “activity, negative = inhibition” value was 20.5% (inactive).

On to `Cc1cnc(CNc2nc(-c3ccoc3)nc3ccccc23)cn1`, for which the “activity, negative = inhibition” value was -6.46% [at 2.29 µM] (inactive). Turning to `COC(=O)[C@@]1(Cc2ccccc2)[C@H]2c3cc(C(=O)N4CCCC4)n(Cc4ccc(OC)c(OC)c4)c3C[C@H]2CN1C(=O)c1ccccc1`, the AC50 was 1.26 µM (active). Regarding `O=C(O)[C@@H](c1ccccc1)[C@@H](C(=O)O)c1ccccc1`, the activity, negative = inhibition was 0.327% [at 11.4 µM] (inactive). For `O=C(N/C(=C/c1ccc(Br)cc1)c1nc2ccccc2[nH]1)c1ccco1`, the “activity, negative = inhibition” value is -21.8% (inactive). Consider `COCCNc1nc(-c2c(C)noc2C)nc2ccccc12`, for which the activity, negative = inhibition is 15% [at 2.29 µM] (inactive). As to `O=C(CSCc1ccccc1Cl)NNC(=S)Nc1ccccc1`, the AC50 is 2.51 µM (active). As for `Cn1nc(C(F)(F)F)c(C(=O)Nc2ccc(F)cc2F)c1Sc1cccc(C(F)(F)F)c1`, the AC50 was 1.58 µM (active). As for `N#Cc1cccc(NC(=O)N2CC3(CCN(C(=O)c4cc(C(F)(F)F)cc(C(F)(F)F)c4)CC3)C2)c1`, the AC50 is 12.6 µM (active). In the case of `Cc1cc(C)n(C(=O)c2cc3c(s2)CCCC3)n1`, the AC50 was 11.2 µM (active).

With `COC(=O)[C@@]1(Cc2ccc(F)cc2)[C@H]2c3cc(C(=O)N4CCCC4)n(CCCNc4ncc(C(F)(F)F)cc4Cl)c3C[C@H]2CN1C(=O)c1ccccc1`, the AC50 was 3.16 µM (active). For `N[C@H](C(=O)O)c1cc(O)cc(O)c1`, the AC50 result was “inactive”. With `CCOCC(=O)Nc1cc(C(=O)Nc2ccccc2)ccc1Cl`, the AC50 is 5.62 µM (active). `C[n+]1cn(CC(O)COCc2ccccc2)c2ccccc21` (stereo not given): the “activity, negative = inhibition” value is -6.25% (inactive). Regarding `O=C(NC(=S)Nc1nc(-c2ccc(Br)cc2)cs1)c1cccnc1`, the “activity, negative = inhibition” value was -6.99% (inactive).

For the compound `CC(=O)NCCNc1ncnc2ccc(-c3c(C)noc3C)cc12`, the activity, negative = inhibition was 27.1% [at 2.29 µM] (inactive). On to `CS(=O)(=O)Nc1cccc(-c2nc(N3CCNCC3)c3ccccc3n2)c1`, for which the activity, negative = inhibition is -1.92% [at 2.29 µM] (inactive). Take `O=c1c(-c2cc(F)cc(F)c2)nc2cnc(N3CCOCC3)nc2n1-c1ccccc1`: the “activity, negative = inhibition” value was -13.9% (inactive). Same read-out and setting: to `CC(C)(C(=O)c1cccnc1)c1cccnc1` belongs -1.97% [at 25.6 µM] (inactive). Turning to `CC1=C(C(=O)OCc2ccccc2)C(c2cccnc2)c2c(n(C)c(=O)n(C)c2=O)N1` (stereo not given), the AC50 is 4.47 µM (active). As for `CC(C)(C)n1nc2c(c1NC(=O)c1ccc(S(=O)(=O)N3CCCCC3)cc1)CS(=O)C2` (stereo not given), the “activity, negative = inhibition” value was -25.8% (inactive). Regarding `Cn1c(=O)n(-c2cccc(Cl)c2)c(=O)c2c3c(sc21)COC(C)(C)C3`, the AC50 is 15.8 µM (active). As to `Cn1c(CNS(=O)(=O)c2ccc(Cl)cc2)n[nH]c1=S`, the “activity, negative = inhibition” value was -14.4% (inactive).

On to `O=c1ccc(Oc2nc(N3CCOCC3)nc(N3CCOCC3)n2)n[nH]1`, for which the “activity, negative = inhibition” value was -26.1% (inactive). Regarding `O=C(CC(=O)NN=C1CCCC1)NCCc1ccccc1`, the “activity, negative = inhibition” value is -21.1% (inactive).

As to `O=C(c1cnccn1)N1CCC[C@@]2(CCN(c3ccncc3)C2)C1`, the “activity, negative = inhibition” value is -9.93% (inactive). `CCN(CC)C(=O)C1CCCN(c2ccc([N+](=O)[O-])cc2/C=N/NC(=O)c2ccc([N+](=O)[O-])cc2)C1` (stereo not given): the AC50 was 12.6 µM (active).

Take `O=c1c(-c2cc(F)cc(F)c2)nc2cnc(N3CCNCC3)nc2n1Cc1cccs1`: the AC50 was 3.98 µM (active).

Turning to `Clc1ccccc1-c1nc(NCCN2CCOCC2)c2ccccc2n1`, the activity, negative = inhibition was 24.6% [at 2.29 µM] (inactive). `CC(C)(C)C(=O)Nc1cccc(-c2nc3ccccc3c(=O)o2)c1`: the AC50 was 12.6 µM (active).

The term AC50 denotes the concentration giving half of the maximal activity seen.
